# In PubChem BioAssay (EPA / NIEHS):
# Calls of active or inactive are those of the source. How the source made its calls, unless noted: active means hit-call score of the fitted dose curve at least 0.9, where 1 is the maximum; inactive means score below 0.9.
# What was measured:
# TTR (gene 7276) = experiment: CCTE_GLTED_hTTR_0.5uM: CCTE's human Transthyretin (hTTR) Inhibition Assay, with 0.5uM TTR, Great Lakes Toxicology and Ecology Division (GLTED) Lab (AID 2284320)
# Procedure, shortened: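 Probe (ANSA) displacement from 0.5 uM human transthyretin was followed by fluorescence (ex 380, em 475) after a 2 h incubation with chemical. Activity was scored as signal loss and fitted positively relative to DMSO.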
# SERPINA7 (gene 6906) = experiment: CCTE_GLTED_hTBG: CCTE's human Thyroxine-binding Globulin (TBG) Inhibition Assay, Great Lakes Toxicology and Ecology Division (GLTED) Lab (AID 2284343; active means hit-call score of the fitted dose curve at least 0.9, where 1 is the maximum;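 further: active chemicals lower fluorescence versus DMSO baseline by displacing probe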)
# Procedure, shortened: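 Cell-free displacement of the fluorescent probe ANSA from human thyroxine-binding globulin after 2 h exposure. Read-out at ex 380/em 475 nm; DMSO baseline.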
# [1] = Tanguay_ZF_120hpf_MO24: Oregon State University Tanguay Lab 24 Hour Post-fertilization zebrafish Assay for Mortality (AID 2284389)
# Procedure, shortened: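 Embryo death at 24 hpf was recorded as present or absent in Tropical 5D zebrafish, dechorionated at 4 hpf and dosed statically from 6 hpf (28C, 0.64% DMSO); 5 uM trimethyltin chloride served as positive control.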
# [2] = Tanguay_ZF_120hpf_CRAN: Oregon State University Tanguay Lab 120 Hour Post-fertilization zebrafish Assay for Craniofacial Malformation (AID 2284397)
# Procedure, shortened: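 Scoring of craniofacial malformation as a binary endpoint was done at 120 hpf by brightfield microscopy and was not done in dead embryos. Exposure was static, starting at 6 hpf, in dechorionated wild-type embryos held singly at 28C with 0.64% DMSO final.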
# [3] = Tanguay_ZF_120hpf_AXIS: Oregon State University Tanguay Lab 120 Hour Post-fertilization zebrafish Assay for Axial Malformation (AID 2284398)
# Procedure, shortened: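 Scoring was binary (present or absent) for body-axis defects, judged by brightfield imaging at 120 hpf in surviving larvae. Exposure was static at 28C from 6 hpf in chorion-free 5D wild-type embryos, with 0.64% DMSO vehicle.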
# [4] = CCTE_Deisenroth_5AR_NBTE_donor: CCTE's 5alpha-reductase NanoBRET Target Engagement Assay […], Deisenroth Lab (AID 2284319); settings: actives raise or lower the signal
# Procedure, shortened: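 SRD5A2-NanoLuc, HEK293T, 20 h expression. Chemical 10 nM - 29.9 uM, 8 conc, duplicate; 3 h preincubation + 2 h testosterone tracer. Nano-Glo substrate plus extracellular NanoLuc inhibitor; donor lum 460 nm. DMSO baseline, bidirectional fit.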
# [5] = CCTE_Deisenroth_5AR_NBTE_acceptor: CCTE's 5alpha-reductase NanoBRET Target Engagement Assay - Autofluorescence Screen, Deisenroth Lab (AID 2284321); settings: actives raise or lower the signal;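 further: compound fluorescence in the acceptor channel under 460 nm excitation flags autofluorescence artifacts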
# Procedure, shortened: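 Acceptor-channel fluorescence flags artifacts, with excitation fixed at 460 nm. Nominal 100 uM chemical samples were read in triplicate runs, and signal changes were fitted in both directions relative to DMSO.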
# SRD5A2 (gene 6716) = experiment: CCTE_Deisenroth_5AR_NBTE_ratio: CCTE's 5alpha-reductase NanoBRET Target Engagement Assay - Ratio, Deisenroth Lab (AID 2284322); settings: actives raise or lower the signal
# Procedure, shortened: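 HEK293T cells transiently expressing an SRD5A2-NanoLuc fusion (20 h post-transfection) were exposed to test chemical (10 nM - 29.9 uM, 8 points) for 3 h, then testosterone tracer for a further 2 h. Acceptor/donor BRET ratio was fitted bidirectionally against DMSO baseline.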
# [6] = Tanguay_ZF_120hpf_DP24: Oregon State University Tanguay Lab 24 Hour Post-fertilization zebrafish Assay for Delayed Development (AID 2284390)
# Procedure, shortened: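 Scored at 24 hpf as a binary present/absent call of delayed development by brightfield, with dead embryos not assessed. Embryos (5D wild type, chorion removed with pronase at 4 hpf) dosed statically from 6 hpf at 28 C in 0.64% DMSO.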
compound,measurement,setting,value
FC(F)(F)C(F)(F)C(F)(F)C(F)(F)C(F)(F)CCI,AC50,TTR (gene 7276),18.6 µM (active)
same,AC50,SERPINA7 (gene 6906),27 µM (active)
same,outcome,[1],inactive
same,outcome,[2],inactive
same,outcome,[3],inactive
O=C(OCCOCCOCCOC(=O)c1ccccc1)c1ccccc1,outcome,[4],inactive
same,outcome,[5],inactive
same,outcome,SRD5A2 (gene 6716),inactive
O=C(O)C(F)(OC(F)(F)C(F)(OC(F)(F)C(F)(F)C(F)(F)F)C(F)(F)F)C(F)(F)F (configuration not stated),outcome,[1],inactive
same,outcome,[6],inactive
same,outcome,[2],inactive
same,outcome,[3],inactive
NC(=O)C(F)(F)C(F)(F)C(F)(F)C(F)(F)F,outcome,[1],inactive
same,outcome,[2],inactive
same,outcome,[3],inactive
FC(F)(F)C(F)(F)CNCC(F)(F)C(F)(F)F,outcome,[1],inactive
same,outcome,[2],inactive
same,outcome,[3],inactive
O=C(O)C(F)(F)C(F)(F)C(F)(F)C(F)(F)C(F)(F)C(F)(F)C(F)(F)C(F)(F)C(F)(F)C(F)(F)C(F)(F)C(F)(F)C(F)(F)F,AC50,TTR (gene 7276),10.3 µM (active)
same,outcome,[1],inactive
same,outcome,[2],inactive
same,outcome,[3],inactive
O=C(O)C(F)(F)C(F)(F)C(F)F,AC50,TTR (gene 7276),14.9 µM (active)
same,outcome,[1],inactive
same,outcome,[6],inactive
same,outcome,[2],inactive
same,outcome,[3],inactive
C=C(C)C(=O)OCCC(F)(F)C(F)(F)C(F)(F)C(F)(F)C(F)(C(F)(F)F)C(F)(F)F,outcome,[1],inactive
same,outcome,[2],inactive
same,outcome,[3],inactive
FC(F)(F)C(F)(F)C(F)(F)C(F)(F)C(F)(F)C(F)(F)C(F)(F)Br,outcome,[1],inactive
same,outcome,[6],inactive
same,outcome,[2],inactive
same,outcome,[3],inactive
O=S(=O)(O)c1ccc2ccccc2c1,AC50,SERPINA7 (gene 6906),24.5 µM (active)
C=CC(F)(F)C(F)(F)C(F)(F)C(F)(F)C(F)(F)C(F)(F)C(F)(F)C(F)(F)F,outcome,[1],inactive
same,outcome,[2],inactive
same,outcome,[3],inactive
FC1CC(F)(F)C(F)(F)C1(F)F (configuration not stated),outcome,[1],inactive
same,outcome,[6],inactive
same,outcome,[2],inactive
same,outcome,[3],inactive
O=C(O)C(F)(F)C(F)(F)C(F)(F)C(F)(F)C(F)(F)C(F)(F)C(F)(F)C(F)(F)C(F)(F)C(F)(F)C(F)(F)C(F)(F)F,AC50,TTR (gene 7276),11.6 µM (active)
same,outcome,[1],inactive
same,outcome,[2],inactive
same,outcome,[3],inactive
C=CC(=O)OCC(F)(F)C(F)(F)C(F)(F)C(F)(F)C(F)(F)C(F)(F)C(F)(F)F,outcome,[1],inactive
same,outcome,[2],inactive
same,outcome,[3],inactive
Cc1ccc(S(=O)(=O)OCC(F)(F)C(F)(F)C(F)(F)C(F)(F)C(F)(F)C(F)F)cc1,outcome,[1],inactive
same,outcome,[2],inactive
same,outcome,[3],inactive
CCCCCCCCC(F)(F)C(F)(F)C(F)(F)C(F)(F)C(F)(F)C(F)(F)F,outcome,[1],inactive
same,outcome,[2],inactive
same,outcome,[3],inactive
FC(F)(F)C(F)(F)C(F)(F)C(F)(F)C(F)(F)C(F)(F)C(F)(F)I,outcome,[1],inactive
same,outcome,[2],inactive
same,outcome,[3],inactive
O=C(O)C(F)(F)C(F)(F)C(F)(F)C(F)(F)F,AC50,TTR (gene 7276),10.2 µM (active)
same,outcome,[1],inactive
same,outcome,[6],inactive
same,outcome,[2],inactive
same,outcome,[3],inactive
C=C(C)C(=O)OCC(F)(F)C(F)(F)C(F)(F)C(F)(F)C(F)(F)C(F)(F)C(F)(F)F,outcome,[1],inactive
same,outcome,[2],inactive
same,outcome,[3],inactive
C=CC(F)(F)C(F)(F)C(F)(F)C(F)(F)C(F)(F)C(F)(F)C(F)(F)C(F)(F)C=C,outcome,[1],inactive
same,outcome,[2],inactive
same,outcome,[3],inactive
OCC(F)(F)C(F)(F)C(F)(F)C(F)(F)C(F)(F)C(F)F,AC50,TTR (gene 7276),33.2 µM (active)
same,outcome,[1],inactive
same,outcome,[2],inactive
same,outcome,[3],inactive
O=C(O)C(F)(F)C(F)(F)F,outcome,[1],inactive
same,outcome,[2],inactive
same,outcome,[3],inactive
O=S(=O)(OCC(F)F)C(F)(F)F,outcome,[1],inactive
same,outcome,[2],inactive
same,outcome,[3],inactive
FC(F)(F)C(F)(F)C(F)(F)N(C(F)(F)C(F)(F)C(F)(F)F)C(F)(F)C(F)(F)C(F)(F)F,outcome,[1],inactive
same,outcome,[6],inactive
same,outcome,[2],inactive
same,outcome,[3],inactive
O=C(O)C(F)(OC(F)(F)C(F)(OC(F)(F)C(F)(OC(F)(F)C(F)(F)C(F)(F)F)C(F)(F)F)C(F)(F)F)C(F)(F)F (configuration not stated),outcome,[1],inactive
same,outcome,[2],inactive
same,outcome,[3],inactive
O=S(=O)(OCCOC(F)(F)F)C(F)(F)F,outcome,[1],inactive
same,outcome,[6],inactive
same,outcome,[2],inactive
same,outcome,[3],inactive
CCO[Si](CCC(F)(F)C(F)(F)C(F)(F)C(F)(F)C(F)(F)C(F)(F)F)(OCC)OCC,outcome,[1],inactive
same,outcome,[2],inactive
same,outcome,[3],inactive
O=C(O)C=C(C(F)(F)F)C(F)(F)F,outcome,[1],inactive
same,outcome,[2],inactive
same,outcome,[3],inactive
OCC(F)(F)C(F)(F)C(F)(F)C(F)(F)C(F)(F)C(F)(F)F,AC50,TTR (gene 7276),36.8 µM (active)
same,outcome,[1],inactive
same,outcome,[2],inactive
same,outcome,[3],inactive
COC(=O)CCC(F)(F)C(F)(F)C(F)(F)C(F)(F)F,AC50,TTR (gene 7276),53.4 µM (active)
same,outcome,[1],inactive
same,outcome,[2],inactive
same,outcome,[3],inactive
OCCCC(F)(F)C(F)(F)C(F)(F)F,outcome,[1],inactive
same,outcome,[2],inactive
same,outcome,[3],inactive
